The text below walks through data of PubChem BioAssay AID651946 (Broad Institute, 2012).

Structures are written as SMILES. Measured potencies and affinities stand elsewhere. Calls of active or inactive are those of the source.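 The calls were made as follows: active = toxic compound whose fitted half-effect dose of signal loss is at most twice its top tested dose; inconclusive = flat fit losing 30 to 70% signal, or poor fit; inactive = the rest.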

This assay can be described thus: HeLa cell viability loss – plate reader, dry powder, cytotoxicity control, dose response (AID 651946). The conditions noted are these: ATP luminescence (CellTiter-Glo), 48 h; series mostly up to 26 µM. A general note: ATP-based viability assays read luminescence as a measure of living cells.
As for `Clc1ccc(-c2nnc(SCc3ccccc3)o2)cc1`, the molecule was called inactive.

Regarding `COc1ccc(CSc2nnc(-c3ccccc3)o2)cc1`, the molecule was called inactive.

Regarding `c1ccc(CSc2nnc(-c3ccccc3)o2)cc1`, the outcome was inactive.
